Reference: PubChem BioAssay AID720513 (Broad Institute, 2013)
About 480 (23%) of roughly 2,100 compounds were called active. Another 5% or so got no clear call; they are omitted.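 Rule for the calls: active = fitted curve reaches 40% activation at or below the top valid concentration, in every replicate test; inconclusive = replicate tests disagree on the call; inactive = the rest, including activity in the opposite direction.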 A selection follows. Measured potencies and affinities stand elsewhere.

Test: activators raising PGC1a acetylation in cells, dose response, cell-based, cherry-picked samples, set 6 (AID 720513);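 note: cells made to overexpress flag tagged PGC1a plus GCN5 acetyltransferase by viral infection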
Conditions: U2OS PGC1a acetylation AlphaLISA, overnight, 0 = neutral, -100 = inhibitor control; series mostly up to 19.5 µM

Compound	outcome
CCC(=O)N[C@H]1CC[C@H](CCNC(=O)Nc2ccc(C(F)(F)F)cc2)O[C@H]1CO	inactive
COc1cccc(CN2C[C@@H]3N[C@H](C2)C3c2ccc(-c3ccccc3OC)cc2)c1 (some centres undefined)	inactive
COc1cc(CN2C[C@@H]3N[C@H](C2)C3c2ccc(-c3ccccc3C)cc2)cc(OC)c1 (some centres undefined)	inactive
CC(C)c1ccc(-c2nnn(CC(=O)N3CCCCC3)n2)cc1	inactive
Cc1ccc(S(=O)(=O)N2CCCC2)cc1C(=O)O	inactive
CN(C)CCCN(C(=O)CCOc1ccccc1)c1nc2ccc(F)cc2s1	inactive
CC(C)[C@H](C)NC(=O)N(C)C[C@@H]1OCc2ccccc2-c2ccccc2C(=O)N([C@@H](C)CO)C[C@H]1C	inactive
CC(C)NC(=O)N(C)C[C@H]1Oc2c(NS(=O)(=O)c3cn(C)cn3)cccc2C(=O)N([C@@H](C)CO)C[C@@H]1C	inactive
C[C@@H]1CN([C@@H](C)CO)C(=O)c2c(c3ccccc3n2C)-c2ccccc2CO[C@H]1CN(C)S(=O)(=O)c1ccsc1	inactive
CC(C)CC#Cc1cnc2c(c1)C(=O)N([C@@H](C)CO)C[C@@H](C)[C@H](CN(C)C(=O)c1ccccc1)O2	inactive
CCN(C(=O)COC(=O)/C=C/c1cccc(Cl)c1)c1c(N)n(Cc2ccccc2)c(=O)[nH]c1=O	inactive
Clc1ccccc1OCCCCN1CCCC1	inactive
CO[C@H]1CN(C)C(=O)c2cc(NS(C)(=O)=O)ccc2OC[C@@H](C)N(C(=O)CC2CC2)C[C@H]1C	inactive
CCOC(=O)CSc1nccc(N(C)C)c1C#N	inactive
CC(NCc1cccs1)C(=O)NC1CCCCC1 (centres undefined)	inactive
O=C(OCc1cnc(Cl)s1)c1cccs1	inactive
CO[C@@H]1CN(C)C(=O)c2ccc(NC(=O)c3ccc(Oc4ccccc4)cc3)cc2OC[C@@H](C)N(C(C)=O)C[C@H]1C	inactive
COc1ccc(S(=O)(=O)N(C)C[C@H]2Oc3ccc(NC(=O)CCN4CCOCC4)cc3C(=O)N([C@@H](C)CO)C[C@@H]2C)cc1	inactive
O=C(Nc1ccc([N+](=O)[O-])cn1)c1ccc(Br)o1	inactive
CSCC[C@H](NC(=O)c1ccc(Br)o1)c1nnc2ccccn12	inactive
CC(=O)N(C)C[C@@H]1Oc2cc(-c3ccc(F)cc3)ccc2S(=O)(=O)N([C@H](C)CO)C[C@H]1C	inactive
C[C@@H]1CN([C@@H](C)CO)C(=O)c2cccc(NC(=O)C3CCCCC3)c2O[C@@H]1CN(C)CC1CCCCC1	inactive
O=C(Nc1cccc(Cl)c1)c1cncn1-c1ccc(F)cc1	inactive
COc1cc(NC(=O)c2[nH]cnc2C(N)=O)cc(C(=O)Nc2cccc(C(F)(F)F)c2)c1	inactive
